From PubChem BioAssay (Tox21)
Results filed as inconclusive are left out. The source made the active and inactive calls. Calls come from the whole dose curve.

Target: Progesterone receptor (Homo sapiens) (UniProt P06401)
Assay: qHTS assay to identify small molecule agonists of the progesterone receptor (PR) signaling pathway (AID 1346784); note: nearly all actives have a fitted effect of over 30% in size
Conditions: PR-UAS-bla HEK293T, beta-lactamase FRET ratio, 16 h; series mostly up to 92.4 µM; activation: at the top concentration
Source text: U.S. Tox21 Program National Center for Advancing Translational Sciences [NCATS] NIH Chemical Genomics Center [NCGC] U.S. Environmental Protection Agency [EPA] National Institutes of Environmental Health Sciences [NIEHS] National Toxicology Program [NTP] U.S. Food and Drug Administration [FDA] […] Endocrine disrupting chemicals (EDCs) and their interactions with steroid hormone receptors like PR causes disruption of normal endocrine function. To identify the compounds that activate PR signaling, a PR-UAS-bla GripTite cell line i.e. PR-UAS-bla HEK 293T (Invitrogen, Carlsbad, CA, USA) containing a beta-lactamase reporter gene under the control of an Upstream Activator Sequence (UAS) was used to screen Tox21 10K compound library.
Tox21 Assay Protocol Summary: PR-UAS-bla HEK 293T cells were dispensed at 3,000 cells/5 uL of assay medium containing 2% charcoal stripped FBS per well into black wall/clear-bottom 1536-well plates using a Multidrop Combi (ThermoFisher Scientific, Waltham, MA) dispenser. After the assay plates were incubated at a 37C and 5% CO2 for 6hr, 23 nL of compounds dissolved in DMSO, positive controls or DMSO only was transferred to the assay plate by a Pintool station (Kalypsys, San Diego, CA). The plates were incubated at 37C and 5% CO2 for 16hr. Then 1 uL of LiveBLAzer B/G FRET substrate was added using a BioRAPTR FRD (Flying Reagent Dispenser, Aurora Discovery, San Diego, CA). After the plates were incubated at room temperature for 2 hours, fluorescence intensity was measured by an Envision plate reader (PerkinElmer, Shelton, CT).
% is set by controls: 0 for no effect and ±100 for the full control effect; potency is the fitted concentration of half-maximal effect.

Progesterone receptor (Homo sapiens), sequence (P06401 whole entry, looked up): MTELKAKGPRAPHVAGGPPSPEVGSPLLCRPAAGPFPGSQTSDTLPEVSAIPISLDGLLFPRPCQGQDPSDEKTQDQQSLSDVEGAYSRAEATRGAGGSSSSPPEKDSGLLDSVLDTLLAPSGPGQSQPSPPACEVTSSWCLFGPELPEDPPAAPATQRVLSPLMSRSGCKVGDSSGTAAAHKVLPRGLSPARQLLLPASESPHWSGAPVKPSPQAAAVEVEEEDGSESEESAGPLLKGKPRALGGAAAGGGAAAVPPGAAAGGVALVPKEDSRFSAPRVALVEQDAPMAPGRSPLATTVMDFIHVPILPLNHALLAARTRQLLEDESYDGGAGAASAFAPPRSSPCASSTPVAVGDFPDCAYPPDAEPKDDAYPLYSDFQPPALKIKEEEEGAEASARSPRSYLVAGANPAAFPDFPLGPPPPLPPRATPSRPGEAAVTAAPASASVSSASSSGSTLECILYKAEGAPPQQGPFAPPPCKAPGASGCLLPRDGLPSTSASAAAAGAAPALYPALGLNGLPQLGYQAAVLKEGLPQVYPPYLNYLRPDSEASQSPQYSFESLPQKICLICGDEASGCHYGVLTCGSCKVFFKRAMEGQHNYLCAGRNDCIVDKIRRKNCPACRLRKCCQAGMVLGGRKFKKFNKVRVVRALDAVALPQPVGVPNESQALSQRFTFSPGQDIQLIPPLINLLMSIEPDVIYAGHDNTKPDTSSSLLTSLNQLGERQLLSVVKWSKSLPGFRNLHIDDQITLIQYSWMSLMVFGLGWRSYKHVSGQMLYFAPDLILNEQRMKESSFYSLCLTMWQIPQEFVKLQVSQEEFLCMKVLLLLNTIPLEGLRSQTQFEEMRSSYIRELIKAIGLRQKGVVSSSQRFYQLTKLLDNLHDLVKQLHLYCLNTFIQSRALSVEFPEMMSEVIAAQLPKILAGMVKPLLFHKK

Compound | activation | Potency
CCc1c(C)[nH]c2c1C(=O)C(CN1CCOCC1)CC2 (stereo not given) | 0.204% [at 42.5 µM] (inactive) | 
Nc1nc(Cl)nc2c1ncn2[C@H]1C[C@H](O)[C@@H](CO)O1 | -9.71% (inactive) | 
CCc1cnc(C(=O)O)c(C(=O)O)c1 | -1.28% (inactive) | 
CC(C)Cc1nccs1 | -2.53% (inactive) | 
CCC1=C(C)CN(C(=O)NCCc2ccc(S(=O)(=O)NC(=O)NC3CCC(C)CC3)cc2)C1=O (stereo not given) | -4.69% [at 42.5 µM] (inactive) | 
CC(C)C[C@H](NC(=O)[C@H](Cc1ccccc1)NC(=O)c1cnccn1)B(O)O | -11.2% [at 42.5 µM] (inactive) | 
C/C(=C(\CCO)SS/C(CCO)=C(\C)N(C=O)Cc1cnc(C)nc1N)N(C=O)Cc1cnc(C)nc1N | 0.651% [at 42.5 µM] (inactive) | 
O=C(O)c1ccc2c(c1)nc(C(=O)NC1CCN(C3CC3)CC1)n2Cc1cc(-c2ccc(Cl)s2)on1 | 1.53% [at 19 µM] (inactive) | 
CCOC(C)OCC | -1.78% (inactive) | 
CCCCCC1CCC(=O)O1 (stereo not given) | -2.75% (inactive) | 
O=C(Cl)c1cc(Cl)cc(Cl)c1 | -0.331% (inactive) | 
COc1ccc(CN(CCN(C)C)c2ncccn2)cc1 | -4.46% [at 42.5 µM] (inactive) | 
[O-][n+]1ccc(Cl)cc1 | -3.08% (inactive) | 
O=[N+]([O-])c1ccc(Cl)cc1Cl |  | 24 µM (active)
CC(O)CN (stereo not given) | 0.29% (inactive) | 
CCCCCCC/C=C/C=O | 0.212% (inactive) | 
CC(C)CC(C)(C)C | 6.17% (inactive) | 
CC(C)(C(=O)O)c1ccc(C(O)CCCN2CCC(C(O)(c3ccccc3)c3ccccc3)CC2)cc1 (stereo not given) | 0.95% [at 42.5 µM] (inactive) | 
N#Cc1ccc(CC(=O)c2cccc(C(F)(F)F)c2)cc1 | 1.97% (inactive) | 
COc1cccc([C@H](O)C2CCN(CCc3ccc(F)cc3)CC2)c1OC | -4.01% (inactive) | 

Compound | activation | Potency
Nc1ccc(F)cc1F | -0.98% (inactive) | 
Cc1c(N=C=O)cccc1N=C=O | 0.683% (inactive) | 
FC(F)(Cl)C(F)(Cl)Cl | 1.96% (inactive) | 
Cc1cc(SC2=C(O)C[C@@](CCc3ccc(N)cc3)(C(C)C)OC2=O)c(C(C)(C)C)cc1CO | -5.06% (inactive) | 
CCCOC(C)=O | -0.317% (inactive) | 
CCCCCCCCCCCCN1CCOCC1 | -2.19% (inactive) | 
COC=O | 0.0776% [at 8.39 µM] (inactive) | 
C[Si](C)(C)O[Si](C)(C)O[Si](C)(C)C | -1.46% (inactive) | 
CCOc1ccc2c(c1)C(C)CC(C)(C)N2 (stereo not given) | 5.26% (inactive) | 
CCCCCCCCCCCCCCCCCCCl | -0.486% [at 8.39 µM] (inactive) | 
O=C(c1ccco1)N1CCNCC1 | -0.756% [at 42.5 µM] (inactive) | 
NCCOCCOCCN | -2.39% (inactive) | 
Nc1ccc(C(=O)Oc2ccccc2)c(O)c1 | -0.314% [at 42.5 µM] (inactive) | 
CCCCCCCCCCCCSCCOCCO | -0.126% [at 42.5 µM] (inactive) | 
O=C(O)c1cc(C(=O)O)c(C(=O)O)cc1C(=O)O | 0% (inactive) | 
Cc1ccc(S(=O)(=O)NC(=O)NC2CCCC2)cc1 | -0.268% [at 42.5 µM] (inactive) | 
CCC(C)C1N=C(C)C(C)S1 (stereo not given) | 0.737% (inactive) | 
Cc1cc(N)n(-c2ccccc2)n1 | -1.48% (inactive) | 
CC(C)(C)N | 0.482% (inactive) | 
COc1ccc(C(=O)c2ccc(C)cc2)c(O)c1 | -1.18% (inactive) | 
